# Shiga inhibitor – blocks Shiga toxin action in Vero cells; Vero cells, Shiga toxin protein synthesis inhibition reporter; inhibition, % at 38.7 µM; 9.2% of 290,000 active; in the data active means inhibition mostly above about 28%, no sharp cut-off; inactive means mostly below about 43%; further: 0% is about no effect
# Cycloheximide cs – counter-screen for Shiga toxin inhibitors: cycloheximide protein synthesis inhibition | max response, % | 12% of 300,000 active | cell reporter, cycloheximide protein synthesis inhibition counterscreen; in the data active means max response mostly above about 13%, no sharp cut-off; inactive means mostly below about 14%; further: read at 38.3 µM for the half of the compounds with a filed dose; 0% is about no effect
# Pf growth 48h – inhibits P. falciparum growth in the first generation, 48 h | 5.9% of 310,000 active | Potency, µM (highest dose often 28.7 µM), for inactives: top-dose activity change, negative = inhibition, hits mostly inhibitors | P. falciparum luciferase growth in erythrocytes, 48 h; further: potency means the concentration at half of the fitted maximal effect; on the % scale 0 is the no-effect control and ±100 the full control effect
#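 Parasite viability was followed by luminescence of a genomically integrated firefly luciferase. Cultures held 0.1% parasitemia at 2% hematocrit (final), incubated under 5% CO2 at 37 C.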
# Pf growth 96h – inhibits malaria parasite growth, 96 h; P. falciparum luciferase reporter growth, 96 h; Potency, µM (series often up to 28.7 µM), inactives show top-dose activity change, negative = inhibition, most hits filed as inhibitors; 6.9% of 320,000 active; further: potency means the concentration at half of the fitted maximal effect; on the % scale 0 is the no-effect control and ±100 the full control effect
#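 Delayed-death screen, second-generation endpoint: infected erythrocytes, 2% hematocrit, 0.05% parasitemia final; 96 hours at 37 C, 5% CO2; luciferase detection reagent; luminescence decrease equals reduced growth.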
# HCV inhibitor – inhibitors of hepatitis C virus infection; Huh7.5.1 HCVcc-Cre infection, luciferase reporter, 44 h; Potency, µM (top dose mostly 41.8 µM), inactives show top-dose activity change, negative = inhibition, usual class: inhibitors; 3.4% of 340,000 active; further: potency means the concentration at half of the fitted maximal effect; on the % scale 0 is the no-effect control and ±100 the full control effect
#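 Infectious HCVcc-Cre (~0.5 moi) was added to cells just after compound, with cells seeded 4 h earlier at 1,000 per well. Luciferase activity after 44 h culture reported infection; substrate was incubated 15 min at room temperature before reading.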
# AMA1-RON2 inh – disrupts binding of P. falciparum AMA1 to RON2; Potency, µM (top dose mostly 58.2 µM), without a hit: at the top dose activity change, negative = inhibition, actives largely listed as inhibitors; AID 720542; 0.2% of 360,000 active; AlphaScreen AMA1-biotinylated RON2 peptide binding;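 further: potency means the concentration at half of the fitted maximal effect; 0% = vehicle wells and -100% = peptide control; nearly all actives have a fitted effect of over 45% in size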
#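 AMA1 (3D7) with his tag at 25 nM final met compounds first, then biotinylated RON2 peptide at 25 nM; detection used donor plus acceptor beads, 10 µg/mL apiece, read by AlphaScreen after 30 min at room temperature.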
# Starred values were filed as active, the others as inactive; ? = inconclusive; / = no result given; [ ] = dose if it differs, or a comment. In the library only some 21% were active in any assay of this set; here they are far more common. Unless noted, the call rests on the fitted dose curve; in most records, active means well fitted curve in the direction sought with a large enough effect; inconclusive means small, poorly fitted or top-dose-only effect, or another doubt; inactive means no such curve, though single readings can be large; an effect the other way counts as inactive or inconclusive.
SMILES,Shiga inhibitor,Cycloheximide cs,Pf growth 48h,Pf growth 96h,HCV inhibitor,AMA1-RON2 inh
Cc1cc(C)cc(N/C(N)=N/c2nc(C)cc(C)n2)c1,-22,-5,13µM*,4.1µM*,-66%,3%
C=C[C@@H]1c2cc(C)ccc2N(S(=O)(=O)c2ccc(C)cc2)[C@H](c2ccccc2)C1(C#N)C#N,/,/,?,?,1%,0%
Nc1ccccc1SCc1cn2cccnc2n1,80*,24*,38%,33%,1%,2%
CCCCNC(=O)C1(N2C(=O)c3ccccc3C2=O)CCCC1,/,/,/,/,12%,-14%
CCCc1nc2ccc(Cl)cn2c1Cc1ccsc1,/,/,/,/,/,-28%
O=C(NCc1ccc2c(c1)OCO2)c1ccc(S(=O)(=O)N2CCCCC2)cc1,-25,5,-7%,/,-22%,-2%
O=C(CCc1ccccc1)NC(=S)Nc1cc(C(F)(F)F)ccc1N1CCOCC1,35,-2,?,8.3µM*,-8%,10%
CCOc1cc(C(=O)Nc2nnc(C)s2)cc(OCC)c1OCC,7,2,13%,10%,?,4%
CN(C(=O)c1ccc(NC(=O)Cc2ccc(NC(=O)C3CCCN(C(=O)CCc4ccccc4)C3)cc2)cc1)C1CC1 (configuration not stated),/,/,13µM*,?,14µM*,-7%
CC(=O)Nc1ccc(Nc2ncnc3c2cnn3-c2cccc(C)c2)cc1,55*,33*,33%,15%,?,0%
CC(=O)Nc1nc(C)c(C(C)=O)s1,-14,-1,/,61%,8%,0%
C/C(=N/NC(=O)c1nnn(-c2nonc2N)c1CSc1ccc(C)cc1)c1ccncc1,/,/,/,/,/,-14%
CC1(C(=O)Nc2ccc3c(c2)OCCO3)CN(S(C)(=O)=O)CC(=O)N1CCc1c[nH]c2ccccc12 (configuration not stated),/,/,/,/,/,-10%
Cc1c(CN2CCC(C(=O)Nc3ccc(Oc4ccccc4)nc3)CC2)cnn1C,10,-10,-11%,?,-30%,-3%
O=C(c1ccccc1)N1CCC(CC2CC(c3cccc(Br)c3)=NO2)(C(=O)NCC2CCCCC2)CC1 (configuration not stated),3,3,?,5.2µM*,7%,-2%
Cc1ccc(CNC(=O)c2nnc(CS(=O)(=O)c3ccccc3)o2)cc1,10,1,?,?,2%,4%
COc1ccc(CC(N)c2csc(Nc3cc(NCc4ccco4)ncn3)n2)cc1 (configuration not stated),/,/,/,/,/,69%
COc1ccccc1NC(=O)Nc1ccc(F)c(F)c1,81*,66*,?,16%[5.75 µM],-2%,6%
Oc1[nH]c2ccccc2c1N=NC(=S)NCC1CCCO1 (configuration not stated),18,17*,?,?,?,9%
Clc1ccc(-c2cnc(Oc3ccccc3)nc2)cc1,163*,74*,218%,95%,-5%,49%
CCCc1nc2cc(C)c(Br)c(C)n2c1Cc1ccsc1,/,/,/,/,/,-4%
CCN(CC)S(=O)(=O)c1cccc(C(=O)N2CCCc3ccccc32)c1,38*,21*,-12%,-30%,-1%,-11%
CCOc1ccc(CCNC(=O)COC(=O)c2cc(OC)c(OC)cc2[N+](=O)[O-])cc1OCC,/,/,15µM*,?,?,-17%
COc1ccc(-c2cc(C(=O)O)c3c(C)nn(-c4ccccn4)c3n2)cc1,-5,-2,24%,18%,13%,14%
Oc1ccccc1CNc1nc2ccccc2n1CCN1CCCCC1,13,8,2.9µM*,-21%,-6%,-13%
SMILES,Shiga inhibitor,Cycloheximide cs,Pf growth 48h,Pf growth 96h,HCV inhibitor,AMA1-RON2 inh
CCOc1cc(N2CCOCC2)c(OCC)cc1NC(=O)c1cnccn1,/,/,/,/,-18%,-21%
COc1ccc(C)cc1NC(=O)c1ccoc1C,13,-3,2%,/,14µM*,-1%
COC(=O)CCSc1nc(N2CCOCC2)c2c(c1C#N)CC(C)(C)OC2,-4,-4,?,?,0%,15%
CCOC(=O)c1sc(N)nc1C(C)(C)C,-13,-2,-4%,4%,-10%,4%
CCCC(=O)NC(c1ccc(C)cc1)c1ccc2cccnc2c1O (configuration not stated),-6,-1,3.7µM*,32%,3.5µM*,-20%
CSc1ncccc1C(=O)N1CCCC(N2CCN(c3ccccc3C)CC2)C1 (configuration not stated),/,/,/,/,/,13%
COc1ccc(-c2nc3c(n2O)CCC/C3=N\O)cc1,77,27*,72%,156%,25%,3%
O=C(CCC(=O)Nc1ccccc1)NNS(=O)(=O)c1ccccc1[N+](=O)[O-],-14,10,0%,-25%,7%,9%
Cc1ccc(CNC(=O)c2ccc(N3CCC4(CC3)CC(c3ccccc3)=NO4)c(NC(=O)c3cccc(C)c3)c2)cc1,/,/,4.1µM*,?,11%,7%
CCc1cc(C(=O)Nc2ccc(S(=O)(=O)NC3=NCCCCC3)cc2)sc1C,/,/,?,4.1µM*,?,3%
CSC(=CC(=O)c1ccc(F)cc1)SC,18,26*,45%,40%,0%,-23%
CSCC[C@@H](C(=O)NCCCCCCCCCCC(=O)N1CCN(C(=O)OC(C)(C)C)CC1)n1cc(CCO)nn1,/,/,5.2µM*,1.9µM*,?,14%
COc1ccc2oc(C(=O)OCC(=O)Nc3ccc(C(=O)N(C)C)cc3)c(C)c2c1,14,17*,6%,24%,-1%,-9%
Cc1cc(C)c(-c2c(N)cc(Br)cc2Br)c(N)c1,/,/,/,/,?,-6%

# Source: PubChem BioAssay
